From PubChem BioAssay (NCI)
About 79,000 compounds went through this panel and 15% of them were active in at least one assay; those are over-represented in the sample as a whole. Rule as the data show it: active = growth inhibition above about 70%; inactive = the rest.

Tests used:
[1] = NCI Yeast Anticancer Drug Screen. Data for the rad50 strain (AID 155);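 also: 0% = growth of vehicle-only cultures of the same strain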; details: S. cerevisiae rad50 strain growth inhibition; at 50.0 µM; stronger effect = higher value
In short: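 Readout: growth inhibition relative to vehicle-treated cultures. Compound exposure was carried out in a genetically defined yeast strain deficient in DNA damage repair.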

[2] = NCI Yeast Anticancer Drug Screen. Data for the mec2-1 strain (AID 157); details: S. cerevisiae mec2-1 strain, at 50.0 µM, stronger effect = higher value
In short: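 mec2-1 yeast strain, carrying an alteration in DNA damage repair or cell cycle control, was exposed to compounds; growth inhibition was measured relative to vehicle-treated controls.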

[3] = NCI Yeast Anticancer Drug Screen. Data for the sgs1 mgt1 strain (AID 161);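 also: 0% = growth of cultures given vehicle only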; details: S. cerevisiae sgs1 mgt1 strain, at 50.0 µM, stronger effect = higher value
In short: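 This yeast growth screen uses a strain with defined DNA-repair lesions; compound-treated growth is compared with vehicle-treated growth.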

[4] = NCI Yeast Anticancer Drug Screen. Data for the cln2 rad14 strain (AID 165);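 also: 0% = growth equal to vehicle treated cultures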; details: S. cerevisiae cln2 rad14 strain, at 50.0 µM, stronger effect = higher value
In short: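 Yeast carrying cln2 and rad14 alterations (cell cycle control and DNA damage repair) were exposed to compounds. Growth inhibition was measured against vehicle-treated controls.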

[5] = NCI Yeast Anticancer Drug Screen. Data for the bub3 strain (AID 167); details: S. cerevisiae bub3 mutant strain, at 50.0 µM, stronger effect = higher value
In short: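 Readout: yeast growth inhibition, expressed relative to vehicle-only wells. The test organism is a mutant strain from a panel with lesions in DNA repair or checkpoint genes.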

[6] = NCI Yeast Anticancer Drug Screen. Data for the mlh1 rad18 strain (AID 175); details: S. cerevisiae mlh1 rad18 strain growth inhibition; at 50.0 µM; stronger effect = higher value
In short: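 Growth inhibition of the yeast strain was measured after compound exposure and expressed relative to vehicle-treated controls. The strain carries defined defects in DNA damage repair.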

Measured: growth inhibition

O=C(N/N=C/c1ccc(Cl)cc1Cl)c1cccc([N+](=O)[O-])c1
inactive: [1] 0.65% | [2] -8.7% | [3] 32.5% | [4] -6.95% | [5] 2.3% | [6] 24.4%

CCOC(=O)C[C@](C)(O)C1CCCN1 (stereo partly specified)
inactive: [1] 26.5% | [2] 11.8% | [3] 5.95% | [4] 5.3% | [5] -3% | [6] 8.75%

CCCCc1noc(N)c1SCC
inactive: [1] 5.45% | [2] 9.5% | [3] 1.2% | [4] -39.6% | [5] -9.2% | [6] 3.7%

CC(O)(C(=O)c1ccccc1)c1ccccc1 (stereo unspecified)
inactive: [1] -16.4% | [2] -25.1% | [3] -16.4% | [4] -8.15% | [5] -18.4% | [6] 0.6%

NC(=O)CS
inactive: [1] -14.3% | [2] -17.2% | [3] -21.8% | [4] -11.7% | [5] -14.1% | [6] -22.1%

O=C(O)/C(=C/c1ccccc1[N+](=O)[O-])c1cccs1
inactive: [1] 27.9% | [2] 2.25% | [3] 22.6% | [4] 21.1% | [5] -11.3% | [6] 8.9%

CC(=O)OCC(CBr)(CBr)COC(C)=O
inactive: [1] 8.85% | [2] -41.4% | [3] -6.05% | [4] -102% | [5] -20.8% | [6] 23.1%

Cc1cc(C)nc(C)c1
inactive: [1] -22.2% | [2] -15.1% | [3] -14.2% | [4] -11.1% | [5] -3.4% | [6] 23.9%

CCc1c(C)c2n(c1C)C(=O)C=C2N(CC)CC
inactive: [1] -11.2% | [2] -18.1% | [3] -38.1% | [4] -6.45% | [5] -2% | [6] -20.6%

COc1cc([N+](=O)[O-])ccc1NC(=O)C(Br)C(Br)c1ccccc1 (stereo unspecified)
inactive: [1] 11.7% | [2] -5.9% | [3] 10.6% | [4] -1.4% | [5] 12.5% | [6] 15.6%

Cc1c(CCNC(=O)C(F)(F)F)ccc2c1[nH]c1ccccc12
inactive: [1] -3.3% | [2] 3.05% | [3] 11.8% | [4] -41.4% | [5] -2.4% | [6] -5.95%

O=c1c2ccccc2nc(-c2ccccc2)n1NC(=S)Nc1cccc(Cl)c1
inactive: [1] 7.45% | [2] -27.1% | [3] 3.65% | [4] -71.7% | [5] 28.7% | [6] 0.55%

N#C/C(=C\c1ccco1)c1ccc([N+](=O)[O-])cc1
inactive: [1] 16.2% | [2] 15.1% | [3] 25.6% | [4] -0.25% | [5] 42.3% | [6] 14.3%

CC1c2ncnc(N)c2CN1C(=O)c1ccccc1 (stereo unspecified)
inactive: [1] 4.55% | [2] -6.85% | [3] -3.15% | [4] -20.2% | [5] 6.75% | [6] -4.55%

CC(=O)Nc1ccc(C(N)=S)cc1
inactive: [1] 11.8% | [2] 7.5% | [3] 3.25% | [4] 5.4% | [5] 10.5% | [6] 4.1%

COc1ccc2cc(C(=O)Nc3ccc(O)c(C(=O)O)c3)ccc2c1OC
inactive: [1] -2.2% | [2] 0.5% | [3] -7.6% | [4] -10.6% | [5] 2.95% | [6] -22.6%

CCc1cccc(C(C)C)c1NC(=O)C(=O)C(C(=O)C(=O)OC)c1nc2ccccc2[nH]c1=O (stereo unspecified)
inactive: [1] 5.95% | [2] -29.1% | [3] 8.85% | [4] 20.2% | [5] -9.5% | [6] 2.9%

O=C1NC(=O)C(=NC2C(=O)NC(=O)NC2=O)C(=O)N1
inactive: [1] 6.65% | [2] 29.4% | [3] 31.3% | [4] 1.5% | [5] 26.1% | [6] 19.8%

O=C(Cc1cccc2ccccc12)NO
inactive: [1] 18.3% | [2] 5.05% | [3] 6.7% | [4] -32.3% | [5] -28.4% | [6] 11.6%

O=C(OCC1OC(n2ccc(=O)[nH]c2=O)C(F)C1OC(=O)c1ccccc1)c1ccccc1 (stereo unspecified)
inactive: [1] 24.1% | [2] 4.3% | [3] 8.6% | [4] 17.7% | [5] 7.15% | [6] 2.3%

COc1ccc(NC(=O)Nc2ccc(NC(C)=O)cc2)c(OC)c1
inactive: [1] -6% | [2] -18.2% | [3] 14.5% | [4] 7.65% | [5] 17.1% | [6] 10.7%

O=C(O)CC(C(=O)O)c1ccccc1[N+](=O)[O-] (stereo unspecified)
inactive: [1] -26.9% | [2] -3.8% | [3] -24.2% | [4] -32.5% | [5] -1.1% | [6] -7.8%

CC(O)COc1ccccc1Cl (stereo unspecified)
inactive: [1] 5.2% | [2] -2% | [3] 16.5% | [4] -46.9% | [5] -0.4% | [6] 6.85%

O=C(OCC(OC(=O)c1ccccc1)C(OC(=O)c1ccccc1)C(OC(=O)c1ccccc1)C(COC(=O)c1ccccc1)OC(=O)c1ccccc1)c1ccccc1 (stereo unspecified)
inactive: [1] 22.1% | [2] 10% | [3] 10.7% | [4] 5.55% | [5] -5.45% | [6] 7.65%

CC1CC(=O)CC(C)C1 (stereo unspecified)
inactive: [1] 1.7% | [2] -0.1% | [3] -10.5% | [4] -27.1% | [5] 19.9% | [6] 16.6%

O=C(NC(=O)c1ccccc1[N+](=O)[O-])Nc1ccc(Oc2ncc(Br)cn2)c(Cl)c1
inactive: [1] -1.35% | [2] -30.8% | [3] -19.4% | [4] 0.6% | [5] -9.25% | [6] -56.8%

O=C(c1ccccc1)C(C(c1ccccc1)N1CCOCC1)N1CCOCC1 (stereo unspecified)
inactive: [1] -19.1% | [2] 2.2% | [3] -4.55% | [4] -9.45% | [5] -5.7% | [6] 0.65%

COC(=O)c1ccccc1NC(=O)c1cccc(Cl)c1
inactive: [1] 20.9% | [2] 6.85% | [3] 20.6% | [4] 16% | [5] 30.4% | [6] 23.7%

CC(SCc1ccccc1)C(NC(=O)c1ccccc1)C(=O)O (stereo unspecified)
inactive: [1] 4.95% | [2] 9.9% | [3] -8.3% | [4] -0.3% | [5] 10.1% | [6] 7.55%

O=C(O)c1ccc(O)cc1O
inactive: [1] 12.8% | [2] 18.6% | [3] -25.2% | [4] -29.4% | [5] -4.65% | [6] -2.5%

S=C([S-])[P+](C1CCCCC1)(C1CCCCC1)C1CCCCC1
inactive: [1] -30.9% | [2] -39.1% | [3] -28.2% | [4] -29.2% | [5] -39.1% | [6] -39.2%

ICC1OCOC2C(CI)OCOC12 (stereo unspecified)
inactive: [1] 5.1% | [2] 1.3% | [3] -5.3% | [4] -1.8% | [5] 4.75% | [6] 9.5%

COc1cccc(C2c3cc4c(cc3OC(C)(N3CCCC3)C2C)OCO4)c1OC (stereo unspecified)
inactive: [1] -4% | [2] -4.7% | [3] -4.8% | [4] -4.25% | [5] -13.5% | [6] 12.1%

CN(C)CCCN1c2ccccc2Sc2ccc3ccccc3c21
inactive: [1] -0.35% | [2] -3.45% | [3] -43% | [4] -25.9% | [5] 8.95% | [6] 14.8%

CC1=CC(=O)N2C(OC[C@@H]2c2ccccc2)O1 (stereo partly specified)
inactive: [1] 3.5% | [2] -11.8% | [3] -12.9% | [4] 9.95% | [5] -18.9% | [6] -21.4%

C[C@H]1C(=O)OCN1S(=O)(=O)C(C)(C)C
inactive: [1] -0.05% | [2] 25% | [3] 16.1% | [4] -1.8% | [5] 16.1% | [6] -2.95%

CCOC(=O)C1=C(C(C)=O)C(c2ccccc2[N+](=O)[O-])C(C(C)=O)=C(C(=O)OCC)N1
inactive: [1] -7.35% | [2] 10.4% | [3] -9.2% | [4] -6.85% | [5] -9% | [6] 9.25%

Brc1ccc2oc3ccccc3c2c1
inactive: [1] 24.4% | [2] -2.45% | [3] 18.4% | [4] -5.5% | [5] 6.75% | [6] 24.8%

CCOC(=O)C1(O)c2ccccc2NC(=S)N1CC(Br)CBr (stereo unspecified)
inactive: [1] 19.9% | [2] -60.3% | [3] 15.8% | [4] -7.6% | [5] 2.35% | [6] 32.6%

Nc1nc(N)c2ncn(Cc3c(Cl)cccc3Cl)c2n1
inactive: [1] -3.75% | [2] -3.95% | [3] 1.9% | [4] 6.8% | [5] 4.15% | [6] -9.65%

Cc1[nH]c(N)nc(=S)c1CCC(C)C
inactive: [1] -16.6% | [2] -9.7% | [3] -1.05% | [4] -100% | [5] -1.55% | [6] 17.2%
